Screens: PubChem, Broad Institute
YB-1 expression: YB-1 expression inhibition | U2OS, qRT-PCR YB-1 vs CDIP delta delta Cp, 16 h; stronger effect = higher value; zero = DMSO, each unit about twofold | delta delta Cp (YB-1 minus CDIP) (concentration not given with the values) | 30,000 compounds, 0.37% hits | AID 434959;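 active = delta delta Cp rounded down to an integer at or above 3, about 3 SD of DMSO wells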;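 also: higher means less YB-1 transcript or more CDIP transcript relative to DMSO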
ROS inducer: inducers of reactive oxygen species in cancer cells | U2OS ROS induction, H2DCF-DA fluorescence | ROS induction (% of piperlongumine), % at 10 µM | 46,000 compounds, 2% hits | AID 624156; in the data active = ROS induction above about 79%, passing the limit was not always enough; inconclusive = no clear call, values can overlap the other calls
Hits are given with their value. The list is not random: actives were taken first. Their share in the collection is about 2.1%.

How did O=C(Cc1cccc2ccccc12)NN1C(=O)C2C3C=CC(C3)C2C1=O (stereo not given) do in these assays?
ROS inducer: inactive

What do the screens show for `O=C(CNc1ccc(Cc2ccncc2)cc1)c1cccc2ccccc12`?
ROS inducer: inactive

What do the screens show for `COCCOC(=O)N1C(=O)[C@@]2(c3cc(C#Cc4ccc(OC)cc4)ccc31)[C@H](C(=O)N1CCc3cc(OC)c(OC)cc3C1)[C@H]1C(=O)O[C@H](c3ccccc3)[C@H](c3ccccc3)N1[C@@H]2c1ccccc1OCCO`?
YB-1 expression: inactive; ROS inducer: inactive

Results for C=CCNC(=O)CN1N=C(c2ccccc2)CCC1=O ?
ROS inducer: inactive

How did O=C(N/N=C/c1c(F)c(F)c(F)c(F)c1F)c1ccccn1 do in these assays?
YB-1 expression: inactive; ROS inducer: 117

Results for CN(C)c1ccc(/C=C2/C(=O)Nc3ccccc32)cc1 ?
YB-1 expression: inactive; ROS inducer: inactive

What do the screens show for `O=C(O)c1cccc(Nc2nc(Nc3ccccc3)nc(N3CCCC3)n2)c1`?
ROS inducer: 150

Results for C=CCN1Cc2ccccc2[C@H]2OC(c3ccc(OCCCO)cc3)=N[C@@]2(CCS(=O)(=O)c2ccccc2)C1=O ?
YB-1 expression: inactive; ROS inducer: 113

Results for Cc1ccc(S(=O)(=O)Nc2ccc3c(c2)CC(=O)N([C@H](C)CO)C[C@@H](C)[C@@H](CN(C)S(=O)(=O)c2ccccc2)O3)cc1 ?
YB-1 expression: inactive; ROS inducer: inactive

How did C=CCN1C(=O)[C@@]2(O[C@@H](CCn3cc(CCO)nn3)[C@H]([Si](C)(C)c3ccc(OC)cc3)[C@H]2C)c2cc(N3C(=O)c4cccc5cccc3c45)ccc21 do in these assays?
YB-1 expression: inactive; ROS inducer: 90

What do the screens show for `CCc1ccc(Oc2c(C(F)(F)F)oc3c(CN4CCCCC4)c(O)ccc3c2=O)cc1`?
ROS inducer: inactive

Results for Cc1ccc(S(=O)(=O)Nc2ccc3c(c2)C(=O)N([C@H](C)CO)C[C@H](C)[C@@H](CN(C)Cc2ccc4c(c2)OCO4)OCCCC[C@@H](C)O3)cc1 ?
YB-1 expression: inactive; ROS inducer: 95

Results for C[C@@H]1C[C@@H]2O[C@H]2/C=C/C=C\C(=O)Cc2c(Cl)c(O)cc(O)c2C(=O)O1 ?
YB-1 expression: inactive; ROS inducer: 140

What do the screens show for `O=C(N/N=C/c1ccc(F)cc1)c1ccccn1`?
YB-1 expression: inactive; ROS inducer: inactive

How did C[C@@H]1CN([C@@H](C)CO)C(=O)c2cccc(NS(=O)(=O)c3ccccc3)c2O[C@H]1CN(C)Cc1ccc(Cl)c(Cl)c1 do in these assays?
YB-1 expression: inactive; ROS inducer: 151

What do the screens show for `CCNc1nc(NCC)nc(SCCOc2ccc(Br)cc2)n1`?
ROS inducer: inactive

Results for COc1cc(CO)ccc1OCC(=O)Nc1ccccc1F ?
ROS inducer: inactive

What do the screens show for `COc1ccc(CN2C(=O)c3cccc4cccc(c34)C2=O)cc1S(=O)(=O)N1CCCCCC1`?
ROS inducer: inactive

How did CCc1ccccc1N(CC)C(=O)c1cc2c(s1)-c1c(C)cccc1OC2 do in these assays?
ROS inducer: inactive

How did O=C(CSc1nncn2c1cc1occc12)NCCc1ccccc1 do in these assays?
ROS inducer: inactive

How did C[C@H]1CN([C@@H](C)CO)C(=O)Cc2cc(NC(=O)C3CCCCC3)ccc2O[C@H]1CN(C)CC1CCCCC1 do in these assays?
YB-1 expression: inactive; ROS inducer: inactive

Results for CCOC(=O)c1cnc2c(ccc3ccccc32)c1NCCOC(=O)c1cccnc1 ?
ROS inducer: 248

What do the screens show for `C[C@@H]1CN([C@H](C)CO)C(=O)c2cccc(NS(=O)(=O)c3ccccc3)c2O[C@@H]1CN(C)Cc1ccc(Cl)c(Cl)c1`?
YB-1 expression: inactive; ROS inducer: inactive

Results for C[C@@H]1CN([C@H](C)CO)C(=O)c2cc(NC(=O)Cc3cn(C)c4ccccc34)ccc2O[C@H]1CN(C)Cc1ccc(-c2ccccc2)cc1 ?
YB-1 expression: inactive; ROS inducer: inactive

How did CN(C)C(=O)[C@]1(CCS(=O)(=O)c2ccccc2)N=C(c2ccc(OCCCO)cc2)O[C@@H]1c1ccccc1 do in these assays?
YB-1 expression: inactive; ROS inducer: 95

What do the screens show for `COCCOC(=O)N1C(=O)[C@@]2(c3cc(C#Cc4ccc(OC)cc4)ccc31)[C@H](c1ccccc1OCCO)N1[C@H](c3ccccc3)[C@H](c3ccccc3)OC(=O)[C@H]1[C@@H]2C(=O)N1CCc2cc(OC)c(OC)cc2C1`?
YB-1 expression: inactive; ROS inducer: 112

Results for C[C@H]1CN([C@@H](C)CO)C(=O)c2cccc(NC(=O)CCCCCC(=O)Nc3ccccc3N)c2O[C@@H]1CN(C)CC1CC1 ?
YB-1 expression: inactive; ROS inducer: 124

What do the screens show for `C[C@@H]1CCCCO[C@@H](CN(C)S(=O)(=O)c2ccccc2)[C@@H](C)CN([C@H](C)CO)C(=O)c2cc(NS(=O)(=O)c3ccc(Cl)cc3)ccc2O1`?
YB-1 expression: inactive; ROS inducer: 113

How did C[C@@H]1CCCCO[C@H](CN(C)S(=O)(=O)c2ccc(F)cc2)[C@@H](C)CN([C@H](C)CO)C(=O)c2cc(NC(=O)NC3CCCCC3)ccc2O1 do in these assays?
YB-1 expression: inactive; ROS inducer: 166

Results for CCOc1ccc(S(=O)(=O)N2CCCCC2)cc1-c1nc2c(C(C)(C)C)nn(C)c2c(=O)[nH]1 ?
ROS inducer: 170

What do the screens show for `O=C(c1ccccc1)N1N=C2CCCCC2C1(O)C(F)(F)F` (stereo not given)?
ROS inducer: inactive

What do the screens show for `C[C@@H]1CCCCO[C@H](CN(C)S(=O)(=O)c2ccccc2)[C@@H](C)CN([C@H](C)CO)C(=O)c2cc(NC(=O)c3ccccc3)ccc2O1`?
YB-1 expression: inactive; ROS inducer: inactive

Results for CCOC(=O)c1cnn(C(=O)c2c(C)nc3ccccn23)c1N ?
ROS inducer: inactive

How did Cc1ccc(S(=O)(=O)N(C)C[C@H]2Oc3ccc(NS(=O)(=O)c4cccs4)cc3CC(=O)N([C@@H](C)CO)C[C@H]2C)cc1 do in these assays?
YB-1 expression: inactive; ROS inducer: inactive

Results for O=C(NCc1ccccn1)c1ccc(NC(=O)c2ccco2)cc1 ?
ROS inducer: inactive

How did C[C@H](CO)N1C[C@H](C)[C@H](CN(C)C)Oc2ccc(NC(=O)CCN3CCOCC3)cc2CC1=O do in these assays?
YB-1 expression: inactive; ROS inducer: inconclusive

How did COC(=O)c1cn(C(=O)CCc2ccccc2)c2ccccc12 do in these assays?
ROS inducer: inactive

What do the screens show for `COc1ccc(CCNC(=O)Cc2c(SC)c3ccccc3n2Cc2ccccc2)cc1OC`?
ROS inducer: inactive

Results for CCOC(=O)c1cnc2ccccc2c1NCCc1ccccc1 ?
ROS inducer: 113

How did CCOC(=O)c1csc(-c2cccs2)n1 do in these assays?
ROS inducer: inactive
